Experimental findings from the supplement of paper PMC4709259 are described below.

Structures can show the parent of a compound that is named as a salt. ± gives the standard deviation.

The subject of the experiment is Jurkat. Nature of the experiment: mean cell size (FSC-A) relative to DMSO control (fraction of control); higher = larger cells. To be noted: 48 h. In short, it runs like this:
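Jurkat cells seeded at 600 cells/µl were incubated 1 h, then exposed for 48h to the Enzo Screen-Well FDA Approved Drug Library v2.0 at 25µM in 0.9% (v/v) final DMSO. Drugs that cut counts below 20% of controls were diluted 10-fold and retested, down to 25nM. Cell count and mean cell size (forward scatter area) were read on an Accuri C6 flow cytometer, relative to solvent-only controls. Plates held 6-12 controls; values are means of 3 biological replicates.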
Turning to `CN(C)c1ccc(O)c2c1C[C@H]1C[C@H]3[C@H](N(C)C)C(=O)C(C(N)=O)=C(O)[C@@]3(O)C(=O)C1=C2O` [Minocycline] (concentration: 2.5 µM), the mean cell size worked out at 0.969 ± 0.027.
In turn, `COc1ccc2cc([C@H](C)C(=O)O)ccc2c1` [Naproxen] (concentration: 25 µM) gave a mean cell size of 0.941 ± 0.041.
The value for `CN1CCc2cccc3c2[C@H]1Cc1ccc(O)c(O)c1-3` [Apomorphine·HCl Hemihydrate] (concentration: 2.5 µM) was 1.031 ± 0.0071; that for `CC(C)NCC(O)COc1ccc(COCCOC(C)C)cc1` (centres undefined) [Bisoprolol Fumarate] (concentration: 25 µM) was 0.964 ± 0.046; that for `C[N+](C)(C)CCOC(=O)CCC(=O)OCC[N+](C)(C)C` [Succinylcholine Chloride·2H2O] (concentration: 25 µM) was 0.943 ± 0.014.
In the case of `CO/N=C(\C(=O)N[C@@H]1C(=O)N2C(C(=O)OC(C)OC(C)=O)=C(COC(N)=O)CS[C@H]12)c1ccco1` (some centres undefined) [Cefuroxime Axetil] (concentration: 25 µM), the mean cell size stood at 0.99 ± 0.028.
`CC(C)NCC(O)COc1ccc(CC(N)=O)cc1` (racemic) [(±)-Atenolol] (concentration: 25 µM) returned a mean cell size of 0.836 ± 0.018.
Turning to `Cc1ccsc1C(=CCCN1CCC[C@@H](C(=O)O)C1)c1sccc1C` [Tiagabine·HCl] (concentration: 25 µM), the mean cell size turned out to be 0.936 ± 0.064.
As to `O=C1[C@H](CC[C@H](O)c2ccc(F)cc2)[C@@H](c2ccc(O)cc2)N1c1ccc(F)cc1` [Ezetimibe] (concentration: 25 µM), the mean cell size was found to be 1.03 ± 0.022.
Compound `O=C1CCc2ccc(OCCCCN3CCN(c4cccc(Cl)c4Cl)CC3)cc2N1` [Aripiprazole] (concentration: 25 µM) came in with a mean cell size of 1.02 ± 0.037.
As for `NCCCC(O)(P(=O)(O)O)P(=O)(O)O` [Alendronate·Na Trihydrate] (concentration: 25 µM), the figure is 0.927 ± 0.043; as for `CO[C@H]1/C=C/O[C@@]2(C)Oc3c(C)c(O)c4c(O)c(c(/C=N/N5CCN(C6CCCC6)CC5)c(O)c4c3C2=O)NC(=O)/C(C)=C\C=C\[C@H](C)[C@H](O)[C@@H](C)[C@@H](O)[C@@H](C)[C@H](OC(C)=O)[C@@H]1C` [Rifapentine] (concentration: 25 µM), 0.887 ± 0.025; as for `C[C@H](N)[C@H](O)c1cccc(O)c1` [Metaraminol Bitartrate] (concentration: 25 µM), 1.04 ± 0.058.
As to `CC(=O)O[C@H]1C[C@@H]2CC[C@@H]3[C@H](CC[C@@]4(C)[C@H]3C[C@H]([N+]3(C)CCCCC3)[C@@H]4OC(C)=O)[C@@]2(C)C[C@@H]1N1CCCCC1` [Vecuronium Bromide] (concentration: 25 µM), the mean cell size amounted to 0.858 ± 0.043.
With `CC(=O)OCC[N+](C)(C)C` [Acetylcholine Chloride] (concentration: 25 µM), the mean cell size was determined as 0.999 ± 0.056.
In turn, `CC(CN(C)C)CN1c2ccccc2CCc2ccccc21` (centres undefined) [Trimipramine Maleate] (concentration: 25 µM) came in with a mean cell size of 1.02 ± 0.022.
`CCCCC(=O)N(Cc1ccc(-c2ccccc2-c2nnn[nH]2)cc1)[C@H](C(=O)O)C(C)C` [Valsartan] (concentration: 25 µM) displayed a mean cell size of 0.9682 ± 0.0072.
In turn, `NCCNCCNCCN` [Trientine Dihydrochloride] (concentration: 25 µM) returned a mean cell size of 0.949 ± 0.04.
As for `CCN(CC)C(=O)C1(c2ccccc2)CC1CN` (centres undefined) [Milnacipran·HCl] (concentration: 25 µM), the figure is 0.977 ± 0.032.
Regarding `CCCN[C@H]1CCc2nc(N)sc2C1` [Pramipexole Dihydrochloride Monohydrate] (concentration: 25 µM), the mean cell size worked out at 1 ± 0.037.
As for `CC(=O)NS(=O)(=O)c1ccc(N)cc1` [Sulfacetamide·Na] (concentration: 25 µM), the figure is 0.951 ± 0.038.
As for `CCN1CC(CCN2CCOCC2)C(c2ccccc2)(c2ccccc2)C1=O` (centres undefined) [Doxapram·HCl] (concentration: 25 µM), the figure is 0.928 ± 0.013.
`O=C(O)c1cc(-c2ccc(F)cc2F)ccc1O` [Diflunisal] (concentration: 25 µM) registered a mean cell size of 0.989 ± 0.061.
For `CC(C)NCC(O)COc1cccc2ccccc12` (centres undefined) [Propranolol·HCl] (concentration: 25 µM), the mean cell size is 1.04 ± 0.061.
In turn, `Cc1ncc([N+](=O)[O-])n1CCO` [Metronidazole] (concentration: 25 µM) yielded a mean cell size of 0.928 ± 0.012.
As for `CN1CCCC(n2nc(Cc3ccc(Cl)cc3)c3ccccc3c2=O)CC1` (centres undefined) [Azelastine·HCl] (concentration: 25 µM), the figure is 0.923 ± 0.037.
The compound `CC[C@@H]1/C=C(\C)C[C@H](C)C[C@H](OC)[C@H]2O[C@@](O)(C(=O)C(=O)N3CCCC[C@H]3C(=O)O[C@H](/C(C)=C/[C@@H]3CC[C@H](Cl)[C@H](OC)C3)[C@H](C)[C@@H](O)CC1=O)[C@H](C)C[C@@H]2OC` [Pimecrolimus] (concentration: 25 µM) yielded a mean cell size of 0.822 ± 0.021.
Consider `Clc1ccc(CO/N=C(\Cn2ccnc2)c2ccc(Cl)cc2Cl)c(Cl)c1` [Oxiconazole Nitrate] (concentration: 25 µM), for which the mean cell size came to 0.933 ± 0.016.
`CC1=C(C/C=C(\C)CCC[C@H](C)CCC[C@H](C)CCCC(C)C)C(=O)c2ccccc2C1=O` [Phytonadione] (concentration: 25 µM) came in with a mean cell size of 0.986 ± 0.024.
The value for `CC1=C(/C=C/C(C)=C/C=C/C(C)=C\C(=O)O)C(C)(C)CCC1` [Isotretinoin (13-Cis-Retinoic Acid)] (concentration: 25 µM) was 0.864 ± 0.03.
In turn, `O=C(CCCN1CC=C(n2c(=O)[nH]c3ccccc32)CC1)c1ccc(F)cc1` [Droperidol] (concentration: 25 µM) gave a mean cell size of 0.962 ± 0.032.
Compound `CN1CCN2c3ncccc3Cc3ccccc3C2C1` (centres undefined) [Mirtazapine] (concentration: 25 µM) gave a mean cell size of 0.958 ± 0.033.
For `CC(=O)[C@H]1CC[C@H]2[C@@H]3CCC4=CC(=O)CC[C@]4(C)[C@H]3CC[C@]12C` [Progesterone] (concentration: 25 µM), the mean cell size was 1 ± 0.045.
As for `CNS(=O)(=O)Cc1ccc2[nH]cc(CCN(C)C)c2c1` [Sumatriptan Succinate] (concentration: 25 µM), the figure is 0.955 ± 0.031.
For `NC(=O)C(c1ccccc1)(c1ccccc1)[C@@H]1CCN(CCc2ccc3c(c2)CCO3)C1` [Darifenacin·HBr] (concentration: 25 µM), the mean cell size is 1.02 ± 0.015.
`COCCc1ccc(OCC(O)CNC(C)C)cc1` (centres undefined) [Metoprolol Tartrate] (concentration: 25 µM) gave a mean cell size of 0.935 ± 0.026.
`C[C@H]1O[C@H](O[C@H]2[C@H](O)[C@@H](O)[C@@H](O[C@@H]([C@H](O)[C@@H](O)C=O)[C@H](O)CO)O[C@@H]2CO)[C@H](O)[C@@H](O)[C@@H]1N[C@H]1C=C(CO)[C@@H](O)[C@H](O)[C@H]1O` [Acarbose] (concentration: 25 µM) displayed a mean cell size of 1.04 ± 0.047.
The value for `OC(c1cc(C(F)(F)F)nc2c(C(F)(F)F)cccc12)C1CCCCN1` (centres undefined) [Mefloquine·HCl] (concentration: 2.5 µM) was 0.9935 ± 0.0057.
`CC#C[C@]1(O)CC[C@H]2[C@@H]3CCC4=CC(=O)CCC4=C3[C@@H](c3ccc(N(C)C)cc3)C[C@@]21C` [Mifepristone] (concentration: 25 µM) yielded a mean cell size of 0.903 ± 0.021.
